This excerpt belongs to a sample that is enriched for hits.
KDM5B inhibitor = Primary screen for KDM5B Histone Demethylases FDH-coupled qHTS | Potency, µM (top dose mostly 57.7 µM), hits mostly inhibitors | Lysine-specific demethylase 5B (Homo sapiens), Q9UGL1 | 220,000 compounds, 2.6% hits | AID 1347165, 2019 | KDM5B demethylase, FDH-coupled NADH fluorescence (FDH is formaldehyde dehydrogenase); active = well fitted inhibition curve with a large enough effect; note: 0% is about no effect; nearly all actives have a fitted effect of over 70% in size
Target sequence (Q9UGL1 whole entry, looked up): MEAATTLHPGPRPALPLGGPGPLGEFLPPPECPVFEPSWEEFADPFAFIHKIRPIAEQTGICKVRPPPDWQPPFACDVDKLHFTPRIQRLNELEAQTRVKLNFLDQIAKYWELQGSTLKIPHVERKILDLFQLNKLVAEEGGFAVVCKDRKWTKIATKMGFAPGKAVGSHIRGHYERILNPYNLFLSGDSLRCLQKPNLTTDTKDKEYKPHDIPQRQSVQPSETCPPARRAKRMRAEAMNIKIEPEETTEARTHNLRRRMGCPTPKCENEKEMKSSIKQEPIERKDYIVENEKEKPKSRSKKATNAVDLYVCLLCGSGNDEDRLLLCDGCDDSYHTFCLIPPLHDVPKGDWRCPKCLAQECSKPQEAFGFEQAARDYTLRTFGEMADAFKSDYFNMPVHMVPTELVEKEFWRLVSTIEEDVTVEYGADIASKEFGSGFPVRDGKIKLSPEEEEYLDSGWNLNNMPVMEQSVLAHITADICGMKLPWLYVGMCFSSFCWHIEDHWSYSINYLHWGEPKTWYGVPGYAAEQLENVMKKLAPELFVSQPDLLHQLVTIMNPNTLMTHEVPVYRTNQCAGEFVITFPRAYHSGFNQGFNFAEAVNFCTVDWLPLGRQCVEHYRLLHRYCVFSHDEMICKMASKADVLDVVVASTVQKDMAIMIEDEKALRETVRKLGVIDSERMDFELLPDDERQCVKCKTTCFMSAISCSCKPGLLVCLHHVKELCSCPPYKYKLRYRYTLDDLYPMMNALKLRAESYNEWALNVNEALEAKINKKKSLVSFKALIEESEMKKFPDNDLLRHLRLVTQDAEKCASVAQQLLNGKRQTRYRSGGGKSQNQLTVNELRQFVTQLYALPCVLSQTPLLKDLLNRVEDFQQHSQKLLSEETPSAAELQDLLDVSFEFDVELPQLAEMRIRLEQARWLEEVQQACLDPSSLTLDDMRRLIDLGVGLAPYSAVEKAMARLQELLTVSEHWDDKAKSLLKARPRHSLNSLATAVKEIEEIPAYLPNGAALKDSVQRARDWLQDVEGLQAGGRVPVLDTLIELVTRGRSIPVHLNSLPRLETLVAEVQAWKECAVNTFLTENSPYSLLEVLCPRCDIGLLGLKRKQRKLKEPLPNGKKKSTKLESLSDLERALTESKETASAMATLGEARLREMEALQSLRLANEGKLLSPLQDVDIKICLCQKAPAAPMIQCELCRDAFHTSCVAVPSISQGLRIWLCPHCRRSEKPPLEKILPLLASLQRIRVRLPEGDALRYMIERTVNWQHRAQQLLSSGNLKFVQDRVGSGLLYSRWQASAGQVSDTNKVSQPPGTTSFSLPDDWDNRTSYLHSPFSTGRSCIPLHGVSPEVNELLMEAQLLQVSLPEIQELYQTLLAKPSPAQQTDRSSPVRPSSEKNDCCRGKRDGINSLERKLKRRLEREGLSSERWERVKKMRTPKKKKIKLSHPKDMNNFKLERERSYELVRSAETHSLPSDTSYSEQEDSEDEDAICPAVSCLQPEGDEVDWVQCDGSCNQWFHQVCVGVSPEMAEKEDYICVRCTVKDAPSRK
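qHTS format, multiple compound concentrations. Buffer 50 mM HEPES pH 7.5/0.01% Tween-20; 200 nM KDM5BΔAP final; 10 min compound preincubation; substrate-mix levels 12.5 µM peptide, 25 µM α-KG, 0.25 mM NAD⁺; 30 min RT; ΔRFU.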
* hit, by the source's call; i = inactive. Potency is the fitted concentration of half-maximal effect.

SMILES	KDM5B inhibitor
O=c1c2c(nc3cc[nH]n13)CN(S(=O)(=O)c1cccc(C(F)(F)F)c1)CC2	i
CC(Oc1ccccc1)C(=O)N1CCCN(c2cc(-c3ccc(Cl)cc3)[nH]n2)CC1 (centres undefined)	i
COc1ccc(CN2CCN(C(=O)Nc3cccc(Cl)c3)CC2)c(OC)c1OC	i
O=C1N[C@H](CC(=O)N2CCc3ccccc3C2)C(=O)Nc2ccccc21	i
COC(=O)c1sc(=S)n(-c2cccc(C(F)(F)F)c2)c1N	i
CNS(=O)(=O)Cc1cccc(CNC(=O)c2cccc(F)c2)c1	i
Cc1n[nH]c(C)c1CCC(=O)Nc1ccc2c(c1)C(=O)N1CCC[C@H]1C(=O)N2	i
O=C(Cc1csc(-c2ccccc2)n1)N[C@H](c1ccccn1)C1CC(O)C1 (some centres undefined)	25.1µM*
COc1ccc(-c2nc3scc(CCNC(=O)Cc4ccc(F)cc4)n3n2)cc1	i
COCC[C@]1(O)CCN(C(=O)CCCc2cccs2)C[C@H]1C	i
Cc1cccc(OCC(=O)N2CCCN(c3cc(-c4ccc(Cl)cc4)[nH]n3)CC2)c1	14.1µM*
O=C(O)CCSc1ccccc1Br	i
CCCCNC(=O)c1noc(-c2ccc(C#N)cc2)n1	i
S=C(N/N=C/C1CC=CCC1)NC1CCCCC1 (centres undefined)	i
COCC(=O)NC1CCN(c2ccccc2S(=O)(=O)C(F)(F)F)CC1	i
Cc1cccc(S(=O)(=O)Nc2nc3ccccc3nc2Nc2ccccc2F)c1	i
COc1ccc(-c2ccnc3nc(-c4ccco4)nn23)c(F)c1	15.8µM*
O=C1CC2(CCN(C(=O)c3ccccc3)CC2)Oc2cc(Cl)ccc21	i
Cn1nccc1-c1cc2c(ccn2C)c(C(=O)NCCc2cnc[nH]2)n1	i
COCCNC(=O)c1ccc2c(c1)N(C)C(CC(=O)NC1CCC1)CO2 (centres undefined)	28.2µM*
Cc1ccc(N2CCN(c3nc4c(S(=O)(=O)c5ccc(C)c(C)c5)nnn4c4ccccc34)CC2)c(C)c1	i
O=C(NCc1ccc2c(c1)OCO2)c1ccc(N2CCCN(Cc3ccccc3)C2=O)cc1	i
Cc1noc2c(Nc3ccncc3)cc(-c3ccc(F)cc3)nc12	28.2µM*
CC[C@@H]1[C@H](NC(=O)c2cccc(N3CCS(=O)(=O)CC3)c2)[C@@H]2CCO[C@H]12	22.4µM*
Cn1nc2n(c1=O)CCN(C(=O)c1cccc(C#N)c1)CC2	i
SMILES	KDM5B inhibitor
CCCCS(=O)(=O)N[C@@H]1CN(C2CCOCC2)C[C@H]1CN(C)C	i
Cc1cc(-c2cc3c(cn2)CN(Cc2c[nH]c4ccccc24)CCN3)ccn1	i
CN(C)S(=O)(=O)c1ccc(N2CCCCC2)c(C(=O)N2CCCc3ccccc32)c1	i
CC(=O)c1c(OS(=O)(=O)c2ccccc2-c2ccccc2)ccc2c(C)cc(=O)oc12	i
CCOc1ccc(NC(=O)C(=O)c2c(C)n(C)c3ccccc23)cc1	i
CC(C)Oc1cccc2c1c(NC(=O)CN1CCCC1=O)nn2-c1cccc(F)c1	i
NC(=O)C1CCN([C@H]2[C@@H]3OC[C@@H](O3)[C@@H](NCc3ccccc3)[C@@H]2O)CC1	i
Cn1c([C@H]2CCN(S(=O)(=O)Cc3ccccc3)C2)nc2ccccc21	i
Cc1cc(C)c(CNC(=O)c2cc(-c3cnn(C)c3)cc3c2OCCN3C)c(=O)[nH]1	31.6µM*
Cc1nc2cccnc2n1-c1cccc(C(=O)NCCN(C)C)c1	i
NC(=O)NCC(=O)N1CCc2c(cccc2S(=O)(=O)N2CCOCC2)C1	i
CCCCOc1ccc(C(=O)Nc2ccccc2C(C)(C)C)cc1OCC	i
Cn1ncc(N2CCC(NC(=O)c3ccc4c(c3)OCO4)CC2)cc1=O	i
CC(=O)N1CCC(NC2(Cc3cc(CN4CCOCC4)on3)COC2)CC1	i
CCOC(=O)C(=O)Nc1c(C(=O)Nc2ccc(F)cc2)oc2ccccc12	i
COc1ccc(NC(=O)Cn2nc3c(cc2=O)CCCCC3)cn1	i
O=C(OCC(=O)N1c2ccccc2Sc2ccccc21)c1ccc2c(c1)OCCO2	i
O=C(CCCn1ccnc1)N1CCn2nc(C(O)Cc3ccccc3)cc2C1 (centres undefined)	i
CCCCn1nc(C(=O)Nc2cccc(C(F)(F)F)c2)c2ccccc2c1=O	i
CN1CCC2(C1)CN(CC1CC1)c1ccc(C(=O)NCC3CC3)cc12 (centres undefined)	35.5µM*
CN(C)C(=O)c1cc(F)cc(F)c1	i
CCc1c(C)sc2c1c1nc(-c3ccccc3)nn1c(=O)n2CC(=O)N1CCCC1	i
Cc1noc(C)c1-c1cc(-c2cnn(C)c2)cn2cncc12	39.8µM*
Brc1ccc(-c2csc(NC3CCCCC3)n2)cc1	i
O=C(N(Cc1cccs1)c1cccc(C(F)(F)F)c1)C12CC3CC(CC(C3)C1)C2	i
SMILES	KDM5B inhibitor
COc1ccc(-c2csc3ncn(-c4ccc(Cl)cc4)c(=O)c23)cc1OC	i
COC(=O)c1cc(NC(=O)CC2Sc3ccccc3NC2=O)cc(C(=O)OC)c1 (centres undefined)	i
CCN1CCN(C(=O)c2ccc(-c3nnc4ccc(NC(=O)C5CC5)cn34)cc2)CC1	28.2µM*
COc1ccc(C(=O)N2CCC3(CC2)NC(=O)N(c2cccc(F)c2)N3)cc1	i
COc1cc(Cl)ccc1C(=O)N[C@@H]1CN(c2ncccn2)C[C@H]1CN(C)C	28.2µM*
CC(=O)/C(=C1\NC(C)(C)Cc2cc(C)c(C)cc21)c1ccccc1	i
C#CCN(C)C(=O)CC1COc2ccc(C(=O)N3CCOCC3)cc2N1C (centres undefined)	i
CNC(=O)NC(=O)COc1ccc(C(=O)c2ccc(F)cc2)cc1	i
CCOc1ccccc1C(=O)NCc1nnc2cc(-c3nc(C(C)C)no3)ccn12	14.1µM*
COc1ccc(-c2onc(C)c2C(=O)NCCCCc2ccccc2)cc1	i
CNc1cc(C)nc(N2C[C@H]3CN(C(=O)N(C)C)C[C@@]3(C(=O)O)C2)n1	22.4µM*
Cn1cc(C(=O)Nc2ccc(Cl)c(Cl)c2)cn1	i
COC(=O)c1c(NC(=O)CN2CCNC(=O)C2)sc2c1CCCCC2	i
COC(=O)c1ccccc1NC(=O)N1CCC[C@@H](O)[C@H](NC(=O)c2ccc(OCc3c(C)noc3C)cc2)C1	22.4µM*
O=C(NNC(=O)c1ccc(Cl)nc1)c1ccncc1	i
CC(C)n1cnnc1-c1nn(C)c2c1CN(C(=O)Cc1c[nH]c3ccccc13)CC2	20µM*
O[C@@H]1C[C@@H](c2nc(-c3ccccn3)no2)N(Cc2cccc(OC(F)(F)F)c2)C1	i
COc1ccc(-c2ccc3ncn(-c4ccc(F)cc4F)c(=O)c3n2)cc1OC	39.8µM*
CC(=O)Nc1cccc(-c2nc(-c3c(C)noc3C)cc3cc(C)oc23)c1	35.5µM*
Cc1noc([C@@H]2CN(C(=O)c3nccc4ccccc34)C[C@H]2CO)n1	i
COc1ccc(C2(C(=O)N[C@H]3COC[C@H]3Cc3cc(C)no3)CCCC2)cc1	i
COc1ccc(C(=O)ON=C2CCCCC2)cc1I	i
Cn1c(=O)c2ccnn2c2ccc(C(=O)NCCN3CCC(N4CCCCC4)CC3)cc21	28.2µM*
O=C(/C=C/c1cccc([N+](=O)[O-])c1)N1CCN(c2ccccn2)CC1	i
COc1ccc(-c2noc([C@@H]3CCCN3C(=O)c3cc(F)ccc3F)n2)cc1OC	i
O=C(c1cccs1)N(Cc1ccc2cc[nH]c2c1)C1CC1	i

Assay outcomes as filed in PubChem.
